Bioassay records (PubChem)
GLP-1R agonist: activates the human GLP-1 receptor; HEK293 GLP-1R CRE-luciferase, luminescence, 4-6 h; cells express a hypersensitive GLP-1R form; Potency, µM (titrated, usually from 45.6 µM), without a hit: at the top dose activation, usual class: activators; 380,000 compounds, 0.007% hits; note: % of control where 0% means no effect
PTHR1 ag: activates the human parathyroid hormone receptor PTHR1 | HEK293 GP2 PTHR1 cells, GloSensor cAMP luminescence, 1 h | Potency, µM (top dose mostly 115 µM), inactives show at the top dose activation, hits mostly activators | AID 743266 | 410,000 compounds, 0.075% hits | Q03431; note: nearly all actives have a fitted effect of over 55% in size
Target sequence (Q03431 whole entry, looked up): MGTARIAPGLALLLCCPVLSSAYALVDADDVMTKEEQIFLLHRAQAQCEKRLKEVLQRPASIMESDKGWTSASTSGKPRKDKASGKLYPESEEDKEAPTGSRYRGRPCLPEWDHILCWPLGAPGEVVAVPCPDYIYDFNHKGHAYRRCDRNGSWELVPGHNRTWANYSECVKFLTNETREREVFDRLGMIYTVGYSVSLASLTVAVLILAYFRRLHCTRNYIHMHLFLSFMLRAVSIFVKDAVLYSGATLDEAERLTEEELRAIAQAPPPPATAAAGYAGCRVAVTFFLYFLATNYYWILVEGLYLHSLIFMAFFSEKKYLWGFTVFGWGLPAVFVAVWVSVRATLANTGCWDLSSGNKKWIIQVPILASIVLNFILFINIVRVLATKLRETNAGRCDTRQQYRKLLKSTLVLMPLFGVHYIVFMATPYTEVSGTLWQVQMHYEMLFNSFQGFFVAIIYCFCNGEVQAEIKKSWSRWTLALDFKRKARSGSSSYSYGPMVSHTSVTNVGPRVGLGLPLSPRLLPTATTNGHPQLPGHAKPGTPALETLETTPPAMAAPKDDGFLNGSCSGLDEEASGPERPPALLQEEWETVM
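HEK-293-derived GP2 cells expressing PTHR1 and a GloSensor cAMP reporter, 3,000/well, plated overnight, given luciferin plus IBMX (each 0.5 mM as added) for 1 h at 37 °C, then compound for 1 h at 37 °C. Luminescence was read after 15 min at room temperature.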
GLP1R cytotox: cytotoxic in the GLP-1 receptor inverse agonist counter-screen. HEK293 cAMP-luciferase reporter cells, luminescence, 24 h. Potency, µM (titrated, usually from 38.3 µM), without a hit: top-dose activity change, negative = inhibition, actives largely listed as inhibitors. 410,000 compounds, 0.13% hits. AID 624418;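 note: loss of luciferase light is scored as toxicity; % is set by controls: 0 for no effect and ±100 for the full control effect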
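Compound-treated cells are incubated 24 hr at 37 deg C under 5% CO2 after a 12 hour attachment period, then luciferase detection reagent is added and luminescence is measured following 12 min at room temperature; lowered signal indicates toxicity.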
GLP-1R inv ag: acts as inverse agonist at human GLP-1 receptor; HEK293 GLP-1R CRE-luciferase, luminescence, 24 h; GLP-1R form is constitutively active; Potency, µM (highest dose often 38.3 µM), for the others: top-dose activity change, negative = inhibition, actives largely listed as inhibitors; 410,000 compounds, 1.6% hits; note: % is set by controls: 0 for no effect and ±100 for the full control effect; nearly all actives have a fitted effect of over 55% in size
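Luminescence readout: a drop in cAMP-driven luciferase signal flags inverse agonism at a constitutively active GLP-1R stably expressed in HEK293. Compound exposure lasted 24 hr at 37 deg C, 5% CO2.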
Starred values were filed as active, the others as inactive; i = inactive; ? = inconclusive; . = no result given; [ ] = dose if it differs, or a comment. Shown are actives, neighbours in structure and some others; about 1.7% of the full set was active somewhere. Calls come from the whole dose curve; as a rule, active = well fitted curve in the direction sought with a large enough effect; inconclusive = small, poorly fitted or top-dose-only effect, or another doubt; inactive = no such curve, though single readings can be large; an effect the other way counts as inactive or inconclusive. Potency is the fitted concentration of half-maximal effect.

SMILES	GLP-1R agonist	PTHR1 ag	GLP1R cytotox	GLP-1R inv ag
CCCCCNC(=O)C(CCc1ccccc1)n1c(=O)c(-c2cc3ccccc3[nH]2)nc2ccccc21 (centres undefined)	.	i	388.4%	3.55µM*
Nc1ccccc1Nc1cc(-c2cccc(Cl)c2)nn1-c1ccccc1	-30.0%	-17.5%	-27.1%	10µM*
CCCCC1C2=C(CC(C)(C)CC2=O)OC2=C1C(=O)CC(C)(C)C2	4.1%	i	-7.3%	8.91µM*
Cc1cc(=O)[nH]c(SCC(=O)N2CCN(c3ccccc3)CC2)n1	.	-24.1%	4.9%	6.5%
Cc1cc(S(=O)(=O)C(CNC(=O)c2ccc(OC(C)C)cc2)c2cccs2)ccc1F (centres undefined)	.	-25.6%	1.3%	-0.7%
CCc1ccc(OCC(=O)N(Cc2ccco2)Cc2ccccc2Cl)cc1	.	-89.4%	8.6%	10µM*
O=C(O)c1ccc(/C=C2/SC(=S)N(Cc3ccccc3)C2=O)cc1	8.8%	-11.7%	-3.8%	-18.3%
O=C(NCCCN1CCOCC1)c1ccc2c(c1)N(Cc1ccc(F)cc1)CCS2	-0.2%	i	-3.3%	2.24µM*
CC(C)NCC(O)Cn1c2c(c3ccccc31)CCc1c-2cnn1-c1ccccc1 (centres undefined)	-36.4%	-11.1%	?	10µM*
CC(C)(C)OC(=O)N(Cc1ccccc1)Cc1ccc(OCc2cccc(NC(=O)C3CC3)c2)cc1	-5.6%	-55.0%	3.0%	2.5%
O=C(NNc1ccc([N+](=O)[O-])cc1)c1ccco1	-0.5%	i	?	?
Cc1ccc(NC(=O)NCC2CCN(Cc3cccc(Cl)c3)CC2)c(Cl)c1	0.7%	i	-3.8%	?
CCOC(=O)c1cc(-c2ccc(OC)cc2)n(CCC(=O)NC2CCCCC2)c1C	.	-2.3%	15.9%	?
CCOC(=O)c1c(C)[nH]c(C)c1S(=O)(=O)N1CCC(C(=O)Nc2ccccc2CC)CC1	.	i	3.9%	3.3%
Cc1ccc2ccc(C(Nc3ccccc3)c3ccc(F)cc3)c(O)c2n1 (centres undefined)	.	i	-14.9%	?
CC(C)Oc1cc(F)ccc1-c1cc(C(=O)Nc2ccccc2)[nH]n1	28.5%	-13.1%	-2.0%	11.2µM*
Cc1ccc(-n2ncc3c(NC4CCCC4)ncnc32)cc1	.	-28.5%	-12.4%	?
Cc1cc(/C=C(\C#N)C(=O)NCc2cccs2)c(C)n1-c1ccccc1F	7.4%	-15.9%[57.5 µM]	-5.3%	2.82µM*
CCCS(=O)(=O)c1nc(S(=O)(=O)c2ccc(C)cc2)c(N2CCCC(C)C2)s1 (centres undefined)	0.3%	-19.6%	-4.0%	12.6µM*
NNC(=O)CNC(c1ccccc1)c1cc(Br)ccc1NC(=O)c1cccc(Cl)c1 (centres undefined)	-6.4%	i	-3.9%	?
CN(C)c1ccc(-c2nc3ccccc3c(=O)[nH]2)cc1	-8.6%	-24.7%	7.9%	8.91µM*
COc1ccc2c(Cl)c(-c3nnc(SCC(=O)c4ccccc4)n3C)sc2c1	-1.5%	-2.9%[57.5 µM]	-25.1%	11.2µM*
Cc1ccc(C)c(NC(=S)NC(NC(=O)/C=C/c2ccccc2)C(Cl)(Cl)Cl)c1 (centres undefined)	-15.0%	-21.5%[57.5 µM]	-20.5%	3.55µM*
CC(C)NCCOCCSc1ccc(Cl)cc1	-5.1%	-15.5%	-4.7%	12.6µM*
COc1ccc(N(CC(=O)NCCc2ccc(C)cc2)S(=O)(=O)c2c(C)nn(C)c2C)cc1	1.2%	-24.4%	-9.5%	-0.4%
SMILES	GLP-1R agonist	PTHR1 ag	GLP1R cytotox	GLP-1R inv ag
O=C(COc1ccc(F)cc1)OCc1cc(=O)n2nc(C3CC3)sc2n1	.	i	1.1%	12.2%
COc1ccc(C2=Nn3c(nnc3-c3cccnc3)SC2)cc1OC	2µM*	-6.0%[57.5 µM]	7.7%	0.0%
CCOC(=O)Nc1ccc2c(c1)N(C(=O)CN(CC)CC)c1ccccc1CC2	6.4%	i	?	?
OC(c1ccccc1)(c1ccccc1)C1CCN(CCCOc2ccc3c(c2)CCCC3)CC1	-30.3%	-26.7%	?	7.94µM*
O=C(NCc1ccccc1CN1CCCC1)C1CCN(S(=O)(=O)c2ccc(F)c(F)c2)CC1	2.3%	7.3%	4.5%	?
O=C(CSc1nnc(-c2ccc(Cl)cc2)n1Cc1ccco1)NCc1ccc2c(c1)OCO2	-2.8%	?	-14.7%	10µM*
c1coc(CNc2nc(N3CCCCC3)nc3ccccc23)c1	1.5%	-16.7%[57.5 µM]	?	?
CCC(CC)c1nn2c(=O)cc(COc3ccc(NC(=O)c4ccccc4C)cc3)nc2s1	-2.7%	-33.0%	6.2%	-24.6%
C#CC1(OC(C)=O)CCC2C3CCC4=CC(OC(C)=O)CCC4C3CCC21C (centres undefined)	1.4%	.	.	.
COC(=O)CNC(c1ccccc1)c1cc(Br)ccc1NC(=O)c1ccccc1 (centres undefined)	.	i	12.3%	?
COc1cc(NC(=O)CCc2c(C)nn(-c3ccc(N4CCCCC4)nn3)c2C)cc(OC)c1OC	.	i	-1.8%	6.2%
CNc1nc(N)c(C(=O)C23CC4CC(CC(C4)C2)C3)s1	6.3%	i	-26.5%	5.62µM*
COC(=O)c1c(NC(=O)CSc2nnc(-c3ccco3)n2Cc2ccccc2)sc(C)c1C	-0.5%	i	0.0%	12.6µM*
CC1CC(C)CN(c2ncnc3c2cnn3Cc2ccc(Cl)cc2)C1 (centres undefined)	-5.6%	i	0.2%	2µM*
CCOC(=O)C1=C(CN2CCN(c3cc(C)ccc3C)CC2)NC(=O)NC1c1ccccc1 (centres undefined)	-1.8%	-34.2%	-13.5%	8.91µM*
C(=C1NCCN1)c1cccc2ccccc12	-3.2%	.	.	.
Cc1ccc(Sc2c(C=O)c3ccccc3n2C)cc1	-22.4%	i	?	5.62µM*
Cc1oc(-c2ccc(Cl)cc2)nc1CS(=O)CC(=O)NCCCN1CC(C)CC(C)C1 (centres undefined)	8.4%	i	?	5.62µM*
COc1ccccc1N1CCN(C(=O)c2cnc(N3CCCCC3)c3ccccc23)CC1	.	-13.1%	?	3.55µM*
N/C(=N\OC(=O)/C=C/c1ccccc1)c1ccccc1	-4.3%	-15.4%[57.5 µM]	-0.9%	-2.2%
CCOc1ccc(-c2cc(C(=O)NCc3ccccc3Cl)c3ccccc3n2)cc1	.	i	-5.0%	-3.3%
CCc1ccc(NC(=O)c2ccc(F)c(S(=O)(=O)NCCc3ccc(OC)c(OC)c3)c2)cc1	.	-90.4%	-20.0%	10µM*
Cc1ccccc1NS(=O)(=O)c1cc(C(=O)NCCC2=CCCCC2)ccc1C	3.9%	-24.8%[57.5 µM]	?	11.2µM*
CCc1ccccc1NNC(=O)c1snnc1C	10.5%	i	?	10µM*
CCN1CCSc2ccc(C(=O)NCc3ccccc3C)cc21	-4.1%	-25.5%	-1.6%	?
CCOC(=O)c1ccc(Oc2nc(NC(C)(C)C)nc(N(C)C)n2)cc1	2.8%	-23.6%[57.5 µM]	-19.4%	7.94µM*
CCc1ccc(NC(=O)Cn2c(=O)n(CC3CCCO3)c(=O)c3cc(OC)c(OC)cc32)cc1 (centres undefined)	-0.6%	-22.6%	-1.9%	-4.6%
CCCC(=O)N1c2nc(C(C)C)nn2C2(CCCCC2)[C@@H]2CCCC[C@@H]21	.	-62.2%	7.9%	0.1%
O=C(NC(=S)Nc1ccccn1)c1ccc(-c2ccccc2)cc1	2.0%	-23.6%	?	?
COc1ccc(N(Cc2cccs2)C(=O)COc2cccc(Cl)c2)cc1	.	i	2.1%	14.1µM*
